Results filed as inconclusive are left out. Calls of active or inactive are those of the source. Calls come from the whole dose curve; as a rule, active = well fitted cell-killing curve with a large enough effect; inconclusive = small, poorly fitted or top-dose-only effect, or effect the other way; inactive = no such curve, though single readings can be large or run the other way.
Test system: SKOV3
Assay: Confirmatory qHTS for gynecologic anti-cancer compounds from libraries of approved drugs and bioactive compounds; note: nearly all actives have a fitted effect of over 55% in size
Details: gynecologic cancer cell panel viability, ATPlite luminescence, 48 h; series mostly up to 57.6 µM; activity change, negative = viability loss: at the top concentration
How it was run: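 IC50 values derive from an ATPlite ATP-content luminescence assay following 48 h treatment at 37 C. Each compound ran as an 11-concentration, threefold series (57.5 uM to 0.977 nM); HEK 293T served as control line for selectivity index.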
% is set by controls: 0 for no effect and ±100 for the full control effect; potency is the fitted concentration of half-maximal effect.

SMILES | Potency | activity change, negative = viability loss
O=C(c1ccc(F)c(F)c1Nc1ccc(I)cc1F)N1CC(O)([C@@H]2CCCCN2)C1 | 6.11 µM (active) | 
NC(=O)c1ccc2nc(-c3ccc(Oc4ccc(Cl)cc4)cc3)[nH]c2c1 |  | 11.9% (inactive)
CN1CCN(CCOc2cc(OC3CCOCC3)c3c(Nc4c(Cl)ccc5c4OCO5)ncnc3c2)CC1 |  | -28% (inactive)
Cc1cc(Nc2nc(N[C@@H](C)c3ncc(F)cn3)ncc2Cl)n[nH]1 |  | -9.9% (inactive)
COc1cc(Nc2ncc(F)c(Nc3ccc4c(n3)N(COP(=O)(O)O)C(=O)C(C)(C)O4)n2)cc(OC)c1OC | 5.44 µM (active) | 
CNc1nc(Nc2ccc(C(=O)N3CCOCC3)cc2OC)ncc1Cl |  | 0.103% (inactive)
COc1ccc2c(c1)c(CC(=O)O)c(C)n2C(=O)c1ccc(Cl)cc1 |  | 18.5% (inactive)
CCCCc1oc2ccccc2c1C(=O)c1cc(I)c(OCCN(CC)CC)c(I)c1 | 70.8 µM (active) | 
CC[C@@]1(O)C(=O)OCc2c1cc1n(c2=O)Cc2c-1nc1ccccc1c2/C=N/OC(C)(C)C | 0.0432 µM (active) | 
CC(C)C[C@H](NC(=O)[C@H](Cc1ccccc1)NC(=O)c1cnccn1)B(O)O | 3.06 µM (active) | 
CNC(=O)c1ccccc1Nc1nc(Nc2ccc(N3CCOCC3)cc2OC)ncc1Cl | 6.85 µM (active) | 
O=C(c1ccc(/C=C/c2n[nH]c3ccccc23)cc1)N1CCNCC1 | 21.7 µM (active) | 
CC(C)n1nc(-c2cc3cc(O)ccc3[nH]2)c2c(N)ncnc21 | 3.85 µM (active) | 
c1nc2nc(Nc3ccc(N4CCOCC4)cc3)nc(NC3CCCCC3)c2[nH]1 |  | -28.5% [at 19.5 µM] (inactive)
C[C@@]1(C(=O)Nc2ccc(F)nc2)CCCN1c1nc(Nc2cc(C3CC3)[nH]n2)c2cccn2n1 | 3.43 µM (active) | 
Cc1nc(Nc2ncc(C(=O)Nc3c(C)cccc3Cl)s2)cc(N2CCN(CCO)CC2)n1 | 21.7 µM (active) | 
Cn1cc(-c2[nH]c3cc(NC(=O)[C@H](N)C4CCCCC4)cc4c3c2C=NNC4=O)cn1 | 0.968 µM (active) | 

SMILES | Potency | activity change, negative = viability loss
O=C(CCCCCCNC(=O)c1cnc(N(c2ccccc2)c2ccccc2)nc1)NO | 12.2 µM (active) | 
CC(Oc1cc(-n2cnc3ccc(CN4CCN(C)CC4)cc32)sc1C(N)=O)c1ccccc1C(F)(F)F (stereo not drawn) | 19.3 µM (active) | 
Nc1nc(Cl)nc2c1ncn2C1OC(CO)C(O)C1F (stereo not drawn) | 0.432 µM (active) | 
CCS(=O)(=O)c1cccc(-c2cc(C(=O)NC3CCN(C)CC3)c(C)c3[nH]c4ncc(C)cc4c23)c1 | 4.76 µM (active) | 
Oc1cn2c(n1)Nc1ccc(Cl)c(Cl)c1C2 |  | -19.5% [at 19.5 µM] (inactive)
O=C(O)c1ccc(Nc2ncc3c(n2)-c2ccc(Cl)cc2C(c2c(F)cccc2F)=NC3)cc1 |  | -12.6% (inactive)
O=c1[nH]c(=O)n([C@H]2C[C@H](O)[C@@H](CO)O2)cc1F |  | -5.81% (inactive)
Cc1[nH]c2ccccc2c1CCNCc1ccc(/C=C/C(=O)NO)cc1 | 0.172 µM (active) | 
CCN[C@H]1C[C@H](C)S(=O)(=O)c2sc(S(N)(=O)=O)cc21 |  | -13.1% (inactive)
CCC(=O)N1CCN(c2ccc(-n3c(=O)ccc4cnc5ccc(-c6cnc7ccccc7c6)cc5c43)cc2C(F)(F)F)CC1 | 0.0044 µM (active) | 
CCCC(=O)O[C@]1(C(=O)CCl)[C@@H](C)C[C@H]2[C@@H]3CCC4=CC(=O)C=C[C@]4(C)[C@@]3(F)C(=O)C[C@@]21C |  | -11.2% (inactive)
Cc1cc(C(=O)N2CCN(c3cccc(Cl)c3)CC2)n(-c2ccccc2)n1 | 0.544 µM (active) | 
Cc1cc(SCc2sc(-c3ccc(C(F)(F)F)cc3)nc2C)ccc1OCC(=O)O |  | -4.3% (inactive)
CC(=O)c1cnc2ccc(-c3cc(Cl)c(O)c(Cl)c3)nc2c1NC1CCC(CN(C)C)CC1 (stereo not drawn) | 0.498 µM (active) | 
NS(=O)(=O)c1ccc(Nc2nc(OCC3CCCCC3)c3[nH]cnc3n2)cc1 |  | -0.308% (inactive)
CCOC(=O)C1=C(C)NC2=C(C(=O)CC(C)(C)C2)C1c1ccc(-c2ccccc2)cc1 (stereo not drawn) |  | -7.85% (inactive)

From PubChem BioAssay AID1345085 (National Center for Advancing Translational Sciences (NCATS), 2018)
